Structures can show the parent of a compound that is named as a salt.
System: Vero E6 infected with SARS-CoV-2
Test: inhibition of SARS-CoV-2 cytopathic effect; higher = more antiviral protection, active = above 15
Details: 8.33 nM; 48 h

Row | SMILES | inhibition of SARS-CoV-2 cytopathic effect
1 | CCOC(=O)Nc1ccc2c(c1)N(C(=O)CCN(CC)CC)c1ccccc1S2 [ethacizin] | -5.11% (inactive)
2 | OCc1cncc(F)c1 [5-fluoro-3-pyridyl-methanol] | 0.14% (inactive)
3 | Cc1ncc(CO)c(CO)c1O [pyridoxine] | -9.76% (inactive)
4 | Oc1ccc(CC2NCCc3cc(O)c(O)cc32)cc1 (stereo not given) [higenamine] | 2.53% (inactive)
5 | Cc1c(C)c(NCC(=O)N(C)C2CCN(Cc3ccc(C(N)=O)cc3)CC2)c(C)c(C)c1N | -0.21% (inactive)
6 | COc1cccc(Nc2c(C(N)=O)cnc3c(C)cc(S(=O)(=O)c4cccc(C(=O)N(C)C)c4)cc23)c1 | 3.12% (inactive)
7 | CCNC(C)CN1CCc2c(c(=O)oc3ccccc23)C1 (stereo not given) | 0.86% (inactive)
8 | Cc1c(C)c2c(c(C)c1O)CCC(C)(C(=O)O)O2 (stereo not given) [trolox] | 3.64% (inactive)
9 | COc1cccc2c1c(O)c(C(=O)N(C)c1ccc(C(F)(F)F)cc1)c(=O)n2C [tasquinimod] | 3.29% (inactive)
10 | CC[N+](CC)(CC)CCOc1cccc(OCC[N+](CC)(CC)CC)c1OCC[N+](CC)(CC)CC [gallamine-triethiodide] | 3.57% (inactive)
11 | C#Cc1cccc(Nc2ncnc3cc4c(cc23)OCCOCCOCCO4)c1 [icotinib] | 0.11% (inactive)
12 | C[C@]12CC[C@@H](O)C[C@H]1CC[C@@H]1[C@@H]2CC[C@]2(C)C(=O)CC[C@@H]12 [3-alpha-hydroxy-5-beta-androstan-17-one] | 1.38% (inactive)
13 | C[C@]12CC[C@@H]3c4ccc(O)cc4CC[C@H]3[C@@H]1CCC2=O [estrone] | 1.93% (inactive)
14 | COC[C@@H](NC(C)=O)C(=O)NCc1ccccc1 [Lacosamide] | -10.6% (inactive)
15 | COC(=O)C[C@](O)(CCCC(C)(C)O)C(=O)O[C@@H]1C(OC)=C[C@]23CCCN2CCc2cc4c(cc2[C@H]13)OCO4 [homoharringtonine] | 2.85% (inactive)
16 | O=C1OC2(c3ccccc31)c1cc(I)c(O)c(I)c1Oc1c2cc(I)c(O)c1I [erythrosine] | -1.04% (inactive)
17 | Nc1ccc(S(=O)(=O)Nc2ccnn2-c2ccccc2)cc1 [sulfaphenazole] | 2.26% (inactive)
18 | CNc1ncc2cc(-c3cc(NC(=O)NCCC(C)(C)C)c(F)cc3C)c(C)nc2n1 | 1.85% (inactive)
19 | COc1ccc2[nH]c3c(-c4cccc5ccccc45)nccc3c2c1 | 0.26% (inactive)
20 | CO/N=C1\CN(c2nc3c(cc2F)c(=O)c(C(=O)O)cn3C2CC2)CC1CN (stereo not given) [gemifloxacin] | -3.09% (inactive)

Row | SMILES | inhibition of SARS-CoV-2 cytopathic effect
21 | CCN(Cc1ccncc1)C(=O)C(CO)c1ccccc1 (stereo not given) [tropicamide] | 4.91% (inactive)
22 | CC1(C)S[C@@H]2[C@H](NC(=O)[C@H](NC(=O)N3CCNC3=O)c3ccccc3)C(=O)N2[C@H]1C(=O)O [azlocillin] | -1.64% (inactive)
23 | C[C@@H]1C[C@H]2[C@@H]3C[C@H](F)C4=CC(=O)C=C[C@]4(C)[C@@]3(Cl)[C@@H](O)C[C@]2(C)[C@H]1C(=O)COC(=O)C(C)(C)C [clocortolone-pivalate] | 2.86% (inactive)
24 | CN1CCN(c2cc(-c3ccccc3)nc(N)n2)CC1 | 3.76% (inactive)
25 | C[C@]12CC[C@H](O)C[C@H]1CC[C@@H]1[C@@H]2C[C@@H](O)[C@]2(C)[C@@H](C3=CC(=O)OC3)CC[C@]12O [digoxigenin] | -0.54% (inactive)
26 | CCOc1cc(C(C)(C)C)ccc1C1=N[C@@](C)(c2ccc(Cl)cc2)[C@@](C)(c2ccc(Cl)cc2)N1C(=O)N1CCN(CCCS(C)(=O)=O)CC1 | -0.35% (inactive)
27 | Cc1cc(/C=C/C#N)cc(C)c1Nc1ccnc(Nc2ccc(C#N)cc2)n1 [rilpivirine] | -3.25% (inactive)
28 | N[C@@H]1CCCN(c2c(/C=C3\SC(=O)NC3=O)cccc2-c2ccccc2)C1 | -3.14% (inactive)
29 | CO/N=C(\C(=O)N[C@@H]1C(=O)N2C(C(=O)O)=C(Cn3ccc(=N)n3CCO)CS[C@H]12)c1csc(N)n1 [Cefoselis sulfate] | -3.45% (inactive)
30 | CC(C)(C)NCc1cc(Nc2ccnc3cc(Cl)ccc23)c2c(c1O)CCCC2 [naphthoquine-phosphate] | -2.22% (inactive)
31 | CC(C)(COP(=O)(O)OP(=O)(O)OC[C@H]1O[C@@H](n2cnc3c(N)ncnc32)[C@H](O)[C@@H]1OP(=O)(O)O)[C@@H](O)C(=O)NCCC(=O)NCCS [coenzyme-A] | 0.97% (inactive)
32 | O=C(Nc1cccc(Cl)c1)c1ccccn1 | -0.89% (inactive)
33 | CCCC(O)C(CC)CO (stereo not given) [2-ethyl-1,3-hexanediol] | 0.49% (inactive)
34 | Nc1nc(/C(=C/CC(=O)O)C(=O)N[C@@H]2C(=O)N3C(C(=O)O)=CCS[C@H]23)cs1 [ceftibuten] | 2.3% (inactive)
35 | CN(C)CC[C@@H](c1ccc(Cl)cc1)c1ccccn1 [chlorphenamine] | 1.98% (inactive)
36 | CCOC(=O)N1CSC[C@H]1C(=O)O [telmesteine] | 2.23% (inactive)
37 | Cc1cccc(-c2n[nH]cc2-c2ccc(F)c(-c3cnn(CCO)c3)c2)n1 | 1.16% (inactive)
38 | C[C@H](CCC(=O)O)[C@H]1CC[C@H]2[C@@H]3C[C@H](O)[C@@H]4C[C@H](O)CC[C@]4(C)[C@H]3CC[C@]12C [Hyodeoxycholic acid (HDCA)] | 0.2% (inactive)
39 | CO/N=C(\C(=O)N[C@@H]1C(=O)N2C(C(=O)O)=C(CSc3nc(=O)c(O)nn3C)CS[C@H]12)c1csc(N)n1 [ceftriaxone] | -0.8% (inactive)
40 | O=C(O)c1ccc(Nc2ncc3c(n2)-c2ccc(Cl)cc2C(c2c(F)cccc2F)=NC3)cc1 | -1.02% (inactive)
